Hits are enriched below; roughly 12% of the tested compounds scored in any of these assays.
G9a block – qHTS Assay for Inhibitors of Histone Lysine Methyltransferase G9a; 350,000 compounds, 8.8% hits; G9a H3K9 monomethylation, AlphaScreen, 2 h; Potency, µM (doses to about 102 µM), without a hit: top-dose activity, negative = inhibition, actives largely listed as inhibitors; AID 504332, 2011; Histone-lysine N-methyltransferase EHMT2 (Homo sapiens), Q96KQ7; note: % is set by controls: 0 for no effect and ±100 for the full control effect; nearly all actives have a fitted effect of over 75% in size
Target sequence (Q96KQ7 913-1193 limits assumed): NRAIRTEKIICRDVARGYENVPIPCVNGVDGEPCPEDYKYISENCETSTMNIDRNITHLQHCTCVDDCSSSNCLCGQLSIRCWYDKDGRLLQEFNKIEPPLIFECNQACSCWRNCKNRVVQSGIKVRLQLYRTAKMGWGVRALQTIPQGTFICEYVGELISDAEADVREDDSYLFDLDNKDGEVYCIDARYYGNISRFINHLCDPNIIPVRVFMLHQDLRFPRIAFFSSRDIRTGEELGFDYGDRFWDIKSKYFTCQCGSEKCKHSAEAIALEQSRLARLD
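Methyltransferase reactions run at room temperature for 2 h (20 nM enzyme, 500 nM biotin-H3K9 peptide, 20 uM SAM) after a 15 min compound preincubation; product detected by AlphaScreen beads and anti-H3K9me1 antibody.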
L3MBTL1 block – qHTS Assay for the Inhibitors of L3MBTL1; Lethal(3)malignant brain tumor-like protein 1 (Homo sapiens), Q9Y468; AID 485360, 2010; Potency, µM (titrated, usually from 57.1 µM), without a hit: at the highest dose activity, negative = inhibition, most hits filed as inhibitors; 230,000 compounds, 0.66% hits; AlphaScreen L3MBTL1–H3K9me1 peptide binding; note: % is set by controls: 0 for no effect and ±100 for the full control effect; nearly all actives have a fitted effect of over 60% in size
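AlphaScreen assay: L3MBTL1 (50 nM final) was preincubated 30 min at room temperature with biotinylated H3(1-15)K9me1 peptide (75 nM final), then 30 min with library compounds; streptavidin donor and nickel chelate acceptor beads (10 ug/mL final) added, 30 min dark.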
Sfp inh – qHTS Assay for Inhibitors of Bacillus subtilis Sfp phosphopantetheinyl transferase (PPTase); 4'-phosphopantetheinyl transferase ffp (Bacillus subtilis), Q9F4F7; Biochemical Sfp PPTase activity, qHTS; Potency, µM, without a hit: largest response in the series, negative = inhibition, hits mostly inhibitors; 310,000 compounds, 3.5% hits; AID 1490, 2009;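 note: the enzyme is Sfp with the accession as filed and its product quenches rhodamine fluorescence; 0% = enzyme reaction without inhibitor and -100% = no enzyme wells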
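Fluorescence-quenching assay: 15 nM Sfp-PPTase preincubated 15 min at room temperature with compound, then 5 uM rhodamine-CoA and 12.5 uM BHQ-2-labelled YbbR peptide added. Fluorescence (ex 525/em 598 nm) read at start and after 30 min; difference gives rate.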
JMJD2A Tudor – qHTS Assay for Inhibitors of JMJD2A-Tudor Domain; Lysine-specific demethylase 4A (Homo sapiens), O75164; Potency, µM (top dose mostly 114 µM), inactives show at the highest dose activity change, negative = inhibition, usual class: inhibitors; 390,000 compounds, 4.4% hits; AlphaScreen JMJD2A-Tudor / H3K4me3 peptide binding; note: % is set by controls: 0 for no effect and ±100 for the full control effect; nearly all actives have a fitted effect of over 50% in size
HP1b chromo inh – HTS for Inhibitors of HP1-beta Chromodomain Interactions with Methylated Histone Tails | Potency, µM (top dose mostly 114 µM), without a hit: at the top dose activity change, negative = inhibition, usual class: inhibitors | Chromobox protein homolog 1 (Homo sapiens), P83916 | AlphaScreen HP1-beta / biotin-H3K9me3 peptide binding | 390,000 compounds, 0.56% hits; note: nearly all actives have a fitted effect of over 70% in size
Target sequence (P83916 whole entry, looked up): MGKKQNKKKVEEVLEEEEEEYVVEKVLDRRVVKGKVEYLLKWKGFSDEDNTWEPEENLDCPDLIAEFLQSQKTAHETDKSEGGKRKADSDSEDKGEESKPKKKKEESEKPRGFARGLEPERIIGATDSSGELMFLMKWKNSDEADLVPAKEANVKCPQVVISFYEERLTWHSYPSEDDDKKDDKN
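AlphaScreen: HP1-beta (50 nM) preformed 30 min with biotin-H3(1-18)K9me3 peptide (50 nM) in PBS pH 7.4, 0.01% Tween-20. Compound added for 30 min at RT, then streptavidin donor/nickel chelate acceptor beads (10 ug/mL) for 30 min.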
BAZ2B block – qHTS Assay for Inhibitors of BAZ2B | Bromodomain adjacent to zinc finger domain protein 2B (Homo sapiens), Q9UIF8 | AlphaScreen BAZ2B-H3K14Ac peptide displacement | Potency, µM (doses to about 114 µM), for inactives: top-dose activity change, negative = inhibition, most hits filed as inhibitors | 360,000 compounds, 4.4% hits | AID 504333, 2011; note: % is set by controls: 0 for no effect and ±100 for the full control effect; nearly all actives have a fitted effect of over 60% in size
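AlphaScreen displacement: compounds (up to 110uM) incubated 30 min at room temperature with a preformed 50 nM BAZ2B/50 nM biotinylated H3K14Ac peptide complex in PBS pH 7.4 with Tween-20. Donor and acceptor beads at 10 ug/mL final added, 20 min light-protected before reading.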
An asterisk follows results filed as active; [ ] = another dose, or the depositor's remark. Calls come from the whole dose curve; as a rule, active = well fitted curve in the direction sought with a large enough effect; inconclusive = small, poorly fitted or top-dose-only effect, or another doubt; inactive = no such curve, though single readings can be large; an effect the other way counts as inactive or inconclusive. Potency is the fitted concentration of half-maximal effect.

Screening COc1cc(/C=C(\NC(=O)c2ccccc2)C(=O)NC(C(=O)O)c2ccccc2)cc(OC)c1OC (configuration not stated) returned G9a block 39.8µM*, L3MBTL1 block 3.0%, Sfp inh 8.0%, JMJD2A Tudor -14.3%, HP1b chromo inh 21.0% and BAZ2B block -19.9%[57.1 µM].
For CCCN1CNc2c(c(=O)[nH]c(=S)n2CCc2cccc(C)c2C)C1 the results were JMJD2A Tudor -7.5% and HP1b chromo inh 30.7%.
Cc1nnc(NC(=O)CSc2ccc([N+](=O)[O-])cn2)s1 was read as G9a block inconclusive, L3MBTL1 block 0.7%, Sfp inh -5.8%, JMJD2A Tudor -17.9%, HP1b chromo inh 32.5% and BAZ2B block -0.9%.
`Oc1ccc(Nc2nc(-c3cccs3)cs2)cc1` gave G9a block inconclusive, L3MBTL1 block 6.0%, Sfp inh -0.4%, JMJD2A Tudor -27.0%, HP1b chromo inh -1.1% and BAZ2B block -8.9%.
For Cc1cccc(NC(=O)c2cccc3c2-c2ccccc2C3=O)n1 the results were G9a block inconclusive, L3MBTL1 block -9.2%[11.4 µM], Sfp inh 10.7%, JMJD2A Tudor -11.8%, HP1b chromo inh 9.4% and BAZ2B block -24.7%.
C[C@]1(OC(=O)/C=C/c2ccccc2)C[C@@H](O)[C@]2(O)C=CO[C@@H](O[C@@H]3O[C@H](CO)[C@@H](O)[C@H](O)[C@H]3O)[C@@H]21 was read as G9a block 17.8µM*, L3MBTL1 block -8.5%, JMJD2A Tudor -7.6%, HP1b chromo inh 53.6% and BAZ2B block 4.2%.
`CN(C)S(=O)(=O)c1cccc(NC(=S)NCCCn2ccnc2)c1` gave G9a block -0.7%, L3MBTL1 block -16.7%, Sfp inh 1.8%, JMJD2A Tudor -4.1%[57.1 µM], HP1b chromo inh 14.3% and BAZ2B block 79.4µM*.
`Cc1sc2nc(SCC(=O)NCc3ccco3)n(-c3ccccc3)c(=O)c2c1C` gave G9a block 17.7%, L3MBTL1 block 3.6%, Sfp inh 8.3%, JMJD2A Tudor -13.5%, HP1b chromo inh 18.5% and BAZ2B block 7.4%.
Screening CC1CN(C(=O)COC(=O)c2ccc(O)cc2)CC(C)O1 (configuration not stated) returned G9a block 17.4%, Sfp inh 3.8%, JMJD2A Tudor -10.4%, HP1b chromo inh 3.3% and BAZ2B block 6.4%.
COc1cc(C2C3C(=O)N(c4ccc(F)cc4)C(=O)C3ON2c2ccccc2)ccc1O (configuration not stated) was read as G9a block -7.8%[2.33 µM], L3MBTL1 block -3.5%, Sfp inh 5.9%, JMJD2A Tudor 10.1%, HP1b chromo inh 43.2% and BAZ2B block 2.5%.
CCc1cc(-c2n[nH]c(=S)n2Cc2ccccc2)cs1 was read as G9a block inconclusive, Sfp inh -23.6%, JMJD2A Tudor 56.2µM*, HP1b chromo inh -4.5% and BAZ2B block -23.6%.
`COc1ccc(/C=N/Nc2ccccn2)cc1OC` gave G9a block 1.2%, L3MBTL1 block -19.7%, Sfp inh 56.2µM*, JMJD2A Tudor -20.0%, HP1b chromo inh 27.4% and BAZ2B block -27.5%.
For Clc1ccc(-c2nn3c(-c4cc(-c5ccccc5)n[nH]4)nnc3s2)cc1 the results were JMJD2A Tudor 11.5%[57.1 µM] and HP1b chromo inh 9.6%[57 µM].
For S=c1nc(-c2csc3c2CCCC3)[nH][nH]1 the results were G9a block 16.0%[0.501 µM], L3MBTL1 block 6.6%, Sfp inh 35.5µM*, JMJD2A Tudor inconclusive, HP1b chromo inh inconclusive and BAZ2B block -3.4%.
Cc1ccc(C(=O)Nc2nnc(SCc3cc(=O)c4c(C)ccc(C)c4[nH]3)s2)cc1 was read as G9a block -21.3%[59 µM], JMJD2A Tudor -31.5%, HP1b chromo inh 16.6%[57 µM] and BAZ2B block -10.3%.
`O=C(CSc1ccccc1)N1CCc2ccccc21` gave G9a block 39.5%[59 µM], Sfp inh 7.3%, JMJD2A Tudor 19.2%, HP1b chromo inh 54.8% and BAZ2B block 7.8%.
For COc1ccc(NC(=S)NC(NC(=O)c2cccc(Cl)c2)C(Cl)(Cl)Cl)c([N+](=O)[O-])c1 (configuration not stated) the results were G9a block inconclusive, L3MBTL1 block -27.5%, Sfp inh 16.4%, JMJD2A Tudor 22.4µM*, HP1b chromo inh inconclusive and BAZ2B block inconclusive.
O=C(O)C1=NN(c2ccccc2)C(=O)C1 was read as G9a block 50.1µM*, L3MBTL1 block -7.4%, Sfp inh -21.8%, JMJD2A Tudor 56.2µM*, HP1b chromo inh inconclusive and BAZ2B block inconclusive.
Cc1cc(C(=O)Nn2c(C)nc3ccccc3c2=O)ccc1[N+](=O)[O-] was read as G9a block -1.6%, L3MBTL1 block -0.2%, Sfp inh 1.1%, JMJD2A Tudor -15.3%, HP1b chromo inh -0.9% and BAZ2B block -2.8%.
`COc1ccc(-n2nc(C(=O)NCc3ccc(F)cc3Cl)c3c4ccccc4n(C)c3c2=O)cc1Cl` gave G9a block 19.4%[59 µM], JMJD2A Tudor -14.3% and HP1b chromo inh 34.8%.
O=Cc1ccc2oc3nc4n(c(=O)c3c(=O)c2c1)CCCS4 was read as G9a block inconclusive, Sfp inh -7.5%, JMJD2A Tudor inconclusive, HP1b chromo inh inconclusive and BAZ2B block 56.2µM*.
For Cc1ccc(C(C)C)c(OCCCN(C)Cc2ccccc2)c1 the results were G9a block 10µM*, L3MBTL1 block 16.4%, Sfp inh -74.8%, JMJD2A Tudor 22.4µM*, HP1b chromo inh inconclusive and BAZ2B block inconclusive.
For CN(C)c1ccc(/C=N/NC(=O)Cn2nnc3ccccc32)cc1 the results were G9a block 14.1µM*, L3MBTL1 block -5.9%, Sfp inh -11.3%, JMJD2A Tudor -12.5%, HP1b chromo inh -1.3% and BAZ2B block -26.6%.
`Cc1ccc2nc(-c3ccc(NC(=O)CNC4CC4)cc3)sc2c1` gave G9a block 7.08µM*, L3MBTL1 block 13.1%, Sfp inh -29.7%, JMJD2A Tudor inconclusive, HP1b chromo inh -20.2% and BAZ2B block 44.7µM*.
Screening Cc1sc(NC(=S)NC(=O)CCc2ccccc2)c(C(N)=O)c1C returned G9a block inconclusive, L3MBTL1 block 3.8%, Sfp inh -20.5%, JMJD2A Tudor -13.2%, HP1b chromo inh -5.1% and BAZ2B block -8.2%.
Screening Cc1ccc(C)c(NC(=O)CN2C(=O)CCc3cc(S(=O)(=O)N4CCCCC4)ccc32)c1 returned G9a block -2.6%[12.7 µM], JMJD2A Tudor 2.3%, HP1b chromo inh 25.5% and BAZ2B block -15.1%.
